PubChem BioAssay
A number with no mark means an inactive call. For some of these results: Results with a measured potency or affinity are listed apart. Active and inactive are the calls of the source. Unless noted, no rule for the calls is given here.

What was measured:
[1] = antimalarial activity against Dd2 strain (AID 2302;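 active = growth inhibition above 50% at the single 2 µM test dose, taken to imply half-maximal potency below 2 µM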;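 also: 0% = DMSO untreated growth and 100% = chloroquine plus artemisinin killed control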); conditions: P. falciparum Dd2 in RBCs, LDH growth readout, 72 h; at 2 µM; stronger effect = higher value
[2] = human hepatoma cell viability loss – ATP luminescence, cytotoxicity control for P. falciparum antimalarial project, primary screen (AID 2303;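 active = inhibition above 50%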;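 also: 0% = DMSO wells and 100% = digitonin-killed cells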); conditions: HepG2 viability, 24-48 h, at 10 µM, stronger effect = higher value
[3] = biological target: L-lactate dehydrogenase (Plasmodium falciparum (isolate CDC / Honduras)) (UniProt Q27743); experiment: PfLDH activity inhibition – cell lysate, 3D7 strain, counter-screen for P. falciparum growth inhibition project (AID 2304);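 also: 0% = vehicle and 100% = reference inhibitor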; conditions: P. falciparum 3D7 crude extract, LDH APAD/NBT absorbance; at 2 µM; stronger effect = higher value
[4] = inhibition of 3D7 malaria parasite growth – strain 3D7 (AID 2306);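 also: 0% = DMSO wells and 100% = chloroquine plus artemisinin control wells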; conditions: P. falciparum 3D7 erythrocytic growth, LDH absorbance, 72 h; at 2 µM; stronger effect = higher value
[5] = biological target: Calcium-dependent protein kinase 1 (Plasmodium falciparum (isolate 3D7)) (UniProt P62344); experiment: PfCDPK1 kinase inhibitors, biochemical, TCAMS library (AID 1159585; cut-off not given, nearly all actives have IC50 up to about 0.98 µM;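 also: inhibitors leave more ATP so luminescence rises with inhibition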); conditions: recombinant PfCDPK1, Kinase-Glo ATP depletion luminescence
[6] = biological target: Plasmodium falciparum protein kinase 6 (PK6, PF3D7_1337100) (UniProt Q8IDW1); experiment: PfPK6 kinase inhibitors, biochemical, TCAMS library (AID 1159586); conditions: recombinant PfPK6, Kinase-Glo ATP depletion luminescence
[7] = biological target: Protein kinase 7 (PK7), Plasmodium falciparum 3D7 (PF3D7_0213400) (UniProt Q7YTF7); experiment: inhibition of Plasmodium PK7 catalytic activity – biochemical, TCAMS antimalarial set, Kinase-Glo luminescence (AID 1159587); conditions: recombinant PfPK7, Kinase-Glo ATP depletion luminescence
[8] = biological target: Calcium-dependent protein kinase 4 (Plasmodium falciparum (isolate 3D7)) (UniProt Q8IBS5); experiment: PfCDPK4 kinase inhibitors, biochemical, TCAMS library (AID 1159588; cut-off not given, nearly all actives have IC50 up to about 0.91 µM); conditions: recombinant PfCDPK4, Kinase-Glo ATP depletion luminescence
Calcium-dependent protein kinase 4 (Plasmodium falciparum (isolate 3D7)), sequence (Q8IBS5 whole entry, looked up): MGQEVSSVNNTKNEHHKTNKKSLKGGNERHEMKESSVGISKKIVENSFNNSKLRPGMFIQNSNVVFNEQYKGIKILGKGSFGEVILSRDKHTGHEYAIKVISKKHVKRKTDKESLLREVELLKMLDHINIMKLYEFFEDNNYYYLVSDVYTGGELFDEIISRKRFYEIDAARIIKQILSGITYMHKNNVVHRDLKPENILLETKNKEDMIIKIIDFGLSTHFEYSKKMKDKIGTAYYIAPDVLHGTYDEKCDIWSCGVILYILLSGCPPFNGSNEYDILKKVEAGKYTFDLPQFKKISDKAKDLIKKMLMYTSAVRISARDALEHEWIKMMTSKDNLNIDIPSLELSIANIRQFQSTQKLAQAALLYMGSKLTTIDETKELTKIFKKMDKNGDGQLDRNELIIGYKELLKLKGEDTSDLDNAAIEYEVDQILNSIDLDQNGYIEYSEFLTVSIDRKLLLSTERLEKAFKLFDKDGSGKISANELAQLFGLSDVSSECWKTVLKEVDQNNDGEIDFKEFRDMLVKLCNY

Plasmodium falciparum protein kinase 6 (PK6, PF3D7_1337100), sequence (Q8IDW1 1-305): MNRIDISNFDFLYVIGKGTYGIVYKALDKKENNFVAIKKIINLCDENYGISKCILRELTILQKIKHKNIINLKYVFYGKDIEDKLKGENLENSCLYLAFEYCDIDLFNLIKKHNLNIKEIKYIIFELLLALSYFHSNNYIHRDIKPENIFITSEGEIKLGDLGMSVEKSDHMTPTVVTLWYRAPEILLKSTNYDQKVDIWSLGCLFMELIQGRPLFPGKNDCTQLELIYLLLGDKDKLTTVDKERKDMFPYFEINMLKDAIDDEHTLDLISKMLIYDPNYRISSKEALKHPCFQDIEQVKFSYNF
L-lactate dehydrogenase (Plasmodium falciparum (isolate CDC / Honduras)), sequence (Q27743 whole entry, looked up): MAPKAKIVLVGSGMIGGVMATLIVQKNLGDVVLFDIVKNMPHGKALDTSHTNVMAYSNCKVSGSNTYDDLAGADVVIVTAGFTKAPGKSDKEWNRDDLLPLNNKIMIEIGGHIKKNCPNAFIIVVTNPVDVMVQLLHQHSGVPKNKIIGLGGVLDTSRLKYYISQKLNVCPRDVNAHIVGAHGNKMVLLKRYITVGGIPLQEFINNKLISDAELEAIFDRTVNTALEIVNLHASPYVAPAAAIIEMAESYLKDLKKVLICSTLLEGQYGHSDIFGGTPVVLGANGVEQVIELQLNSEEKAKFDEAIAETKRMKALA
Protein kinase 7 (PK7), Plasmodium falciparum 3D7 (PF3D7_0213400), sequence (Q7YTF7 1-343): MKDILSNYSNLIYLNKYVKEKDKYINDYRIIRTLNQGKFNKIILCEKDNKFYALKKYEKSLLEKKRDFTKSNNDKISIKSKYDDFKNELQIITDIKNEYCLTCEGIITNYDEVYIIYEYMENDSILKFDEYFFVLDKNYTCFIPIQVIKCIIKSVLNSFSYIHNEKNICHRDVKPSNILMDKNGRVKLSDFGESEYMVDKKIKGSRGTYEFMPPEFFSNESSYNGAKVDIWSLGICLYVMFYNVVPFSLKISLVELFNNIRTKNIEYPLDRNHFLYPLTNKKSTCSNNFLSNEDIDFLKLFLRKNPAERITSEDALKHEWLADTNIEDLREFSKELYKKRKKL
Calcium-dependent protein kinase 1 (Plasmodium falciparum (isolate 3D7)), sequence (P62344 whole entry, looked up): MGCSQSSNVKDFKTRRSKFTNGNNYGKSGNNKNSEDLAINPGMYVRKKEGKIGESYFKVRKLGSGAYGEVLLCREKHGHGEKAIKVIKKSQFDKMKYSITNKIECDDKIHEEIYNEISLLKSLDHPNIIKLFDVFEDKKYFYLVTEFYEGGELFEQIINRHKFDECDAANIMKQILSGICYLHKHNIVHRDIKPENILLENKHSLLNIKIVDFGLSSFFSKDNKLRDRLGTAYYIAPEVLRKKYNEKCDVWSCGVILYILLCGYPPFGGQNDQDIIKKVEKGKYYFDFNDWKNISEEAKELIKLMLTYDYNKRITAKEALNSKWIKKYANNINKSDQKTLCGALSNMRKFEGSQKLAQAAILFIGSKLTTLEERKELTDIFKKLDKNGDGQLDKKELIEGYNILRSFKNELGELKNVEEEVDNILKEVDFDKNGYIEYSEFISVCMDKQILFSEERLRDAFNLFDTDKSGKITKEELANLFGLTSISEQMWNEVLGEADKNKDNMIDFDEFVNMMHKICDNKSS

Compound | growth inhibition [1] | inhibition [2] | inhibition [3] [%] | growth inhibition [4] | outcome [5] | outcome [6] | outcome [7] | outcome [8]
Nc1nccc2ccc(-c3cccc(O)c3)cc12 | 71% (active) | 43% | 7 | 95% (active) | inactive | inactive | inactive | inactive
O=C(NCCCCN1CCC(c2nc3ccccc3s2)CC1)c1cc2ccccc2[nH]1 | 64% (active) | 43% | -5 | 86% (active) | inactive | inactive | inactive | inactive
COc1ccc(CNCc2cccc(-c3ccc(-c4nc5c(C)cccc5[nH]4)s3)c2)cc1 | 65% (active) | 24% | 7 | 103% (active) | inactive | inactive | inactive | inactive
CCc1cc(NC(=O)Nc2ccnc3ccccc23)ccc1OC | 24% | -6% | 2 | 85% (active) | inactive | inactive | inactive | inactive
CN1CCC(N2CCN(Cc3cccc(-c4ccc(-c5nc6ccccc6[nH]5)cc4)c3)CC2)CC1 | 99% (active) | 56% (active) | -7 | 100% (active) | inactive | inactive | inactive | inactive
Cc1[nH]c(C)c(-c2cccc(-c3ccc(OC(F)(F)F)cc3)c2)c(=O)c1Br | 96% (active) | 45% | 0 | 97% (active) | inactive | inactive | inactive | inactive
NC(=O)COc1c(C2CCN(CCCCNC(=O)c3ccc(-c4ccc(Cl)cc4)c(O)c3)CC2)ccc2c1CCCC2 | 72% (active) | 97% (active) | 4 | 101% (active) | inactive | inactive | inactive | inactive
CCOC(=O)C1=C(C)N=c2sc(=Cc3cc(Cl)ccc3O)c(=O)n2C1c1ccc(OC)cc1 (stereo not given) | 65% (active) | -6% | -3 | 99% (active) | inactive | inactive | inactive | inactive
CCOc1ccc2nc(N(CCCn3ccnc3)C(=O)C=Cc3cccs3)sc2c1 | 97% (active) | -1% | -1 | 97% (active) | inactive | inactive | inactive | inactive
O=C(/C=C/c1ccc(Cl)c(Cl)c1)N1CCC(NCc2ccc3[nH]ccc3c2)CC1 | 1% | 44% | -2 | 97% (active) | inactive | inactive | inactive | inactive
Cc1ccc2c(NC(=O)Nc3ccc(N(C)C)cc3)cc(C)nc2c1 | 20% | -6% | 0 | 98% (active) | inactive | inactive | inactive | inactive
O=C(C=Cc1ccc(Cl)c(Cl)c1)NCCCCCN1CCC(CCCNC(=O)/C=C/c2ccccc2)CC1 | 33% | 50% (active) | -9 | 96% (active) | inactive | inactive | inactive | inactive
Fc1cc(Cl)ccc1Nc1ccnc2cc(-c3ccc(CN4CCCCC4)o3)ccc12 | 99% (active) | 16% | -1 | 100% (active) | inactive | inactive | inactive | inactive
CCOC(=O)c1cc(=O)c2ccc(OCC#N)cc2o1 | 86% (active) | 2% | -6 | 88% (active) | inactive | inactive | inactive | inactive
Cc1cc(Nc2ccc(C)c(Cl)c2)n2nc(C(F)(F)F)nc2n1 | 97% (active) | 2% | 2 | 98% (active) | inactive | inactive | inactive | inactive
CCNS(=O)(=O)c1ccc(Oc2ccc([N+](=O)[O-])cc2)cc1 | 85% (active) | 1% | 1 | 94% (active) | inactive | inactive | inactive | inactive
CCNc1cc(C)nc(Nc2ccc(NC(=O)c3c(F)cccc3Cl)cc2)n1 | 89% (active) | 49% | -4 | 102% (active) | inactive | inactive | inactive | inactive
CCN(CCNC(=O)Cn1c(C)cc2cc([N+](=O)[O-])ccc21)c1cccc(C)c1 | 95% (active) | -3% | 6 | 97% (active) | inactive | inactive | inactive | inactive
O=S(=O)(Nc1ccc2nccc(N3CCNCC3)c2c1)c1ccc2oc3ccccc3c2c1 | 2% | 16% | -5 | 101% (active) | inactive | inactive | inactive | inactive
CCCCN=C(N)Nc1ccc(OCCCOc2ccc(NC(N)=NCCCC)cc2)cc1 | 97% (active) | 15% | 4 | 96% (active) | inactive | inactive | inactive | inactive
